KCNH2 WT inh: blocks the wildtype human KCNH2 potassium channel; Q12809; U2OS, BacMam KCNH2, thallium flux FluxOr; active compounds read low; activity change, % at 1.84 µM; 0.37% of 340,000 active;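 active = maximum activity change below -70%; inconclusive = maximum activity change between -70% and -50%; inactive = maximum activity change above -50%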; note: % is set by controls: 0 for no effect and ±100 for the full control effect
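U2OS cells transduced with wild-type KCNH2 virus are loaded with FluxOr dye for 45 min, and thallium flux is measured in kinetic reads before and after stimulation buffer. Rate constants are normalized to DMSO controls.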
KCNH2 3.1 block: KCNH2 3.1 (human) potassium channel inhibition; activity change, % (tested at about 1.8 µM); U2OS KCNH2 3.1, thallium flux FluxOr; active compounds read low; 0.95% of 340,000 active;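 active = maximum activity change below -70%; inconclusive = maximum activity change from -70% to -50%; inactive = maximum activity change above -50%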;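 note: thallium influx rate constant from kinetic fluorescence after stimulation buffer; % is set by controls: 0 for no effect and ±100 for the full control effect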
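Measured as rate of thallium-driven FluxOr signal in transduced U2OS cells carrying the 3.1 channel, read kinetically for 2 min upon stimulation; values are rate constants scaled to DMSO control wells.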
MLL CXXC-DNA inh: inhibitors of human MLL CXXC domain-DNA interaction; Q03164; MLL-CXXC / FITC-HOXA9 DNA fluorescence polarization; Potency, µM (highest dose often 115 µM), inactives show at the top dose activity change, negative = inhibition, actives largely listed as inhibitors; 0.037% of 290,000 active; AID 2662; active = well fitted inhibition curve with a large enough effect in the polarisation, with a control signal flat, not every such curve was filed as active; inconclusive = small, poorly fitted or top-dose-only effect, or effect the other way, or a change in a side signal; inactive = no such curve, though single readings can be large or run the other way; the % refers to the polarisation; note: potency is the fitted concentration of half-maximal effect
Target sequence (Q03164 whole entry, looked up, the tested form may be a part): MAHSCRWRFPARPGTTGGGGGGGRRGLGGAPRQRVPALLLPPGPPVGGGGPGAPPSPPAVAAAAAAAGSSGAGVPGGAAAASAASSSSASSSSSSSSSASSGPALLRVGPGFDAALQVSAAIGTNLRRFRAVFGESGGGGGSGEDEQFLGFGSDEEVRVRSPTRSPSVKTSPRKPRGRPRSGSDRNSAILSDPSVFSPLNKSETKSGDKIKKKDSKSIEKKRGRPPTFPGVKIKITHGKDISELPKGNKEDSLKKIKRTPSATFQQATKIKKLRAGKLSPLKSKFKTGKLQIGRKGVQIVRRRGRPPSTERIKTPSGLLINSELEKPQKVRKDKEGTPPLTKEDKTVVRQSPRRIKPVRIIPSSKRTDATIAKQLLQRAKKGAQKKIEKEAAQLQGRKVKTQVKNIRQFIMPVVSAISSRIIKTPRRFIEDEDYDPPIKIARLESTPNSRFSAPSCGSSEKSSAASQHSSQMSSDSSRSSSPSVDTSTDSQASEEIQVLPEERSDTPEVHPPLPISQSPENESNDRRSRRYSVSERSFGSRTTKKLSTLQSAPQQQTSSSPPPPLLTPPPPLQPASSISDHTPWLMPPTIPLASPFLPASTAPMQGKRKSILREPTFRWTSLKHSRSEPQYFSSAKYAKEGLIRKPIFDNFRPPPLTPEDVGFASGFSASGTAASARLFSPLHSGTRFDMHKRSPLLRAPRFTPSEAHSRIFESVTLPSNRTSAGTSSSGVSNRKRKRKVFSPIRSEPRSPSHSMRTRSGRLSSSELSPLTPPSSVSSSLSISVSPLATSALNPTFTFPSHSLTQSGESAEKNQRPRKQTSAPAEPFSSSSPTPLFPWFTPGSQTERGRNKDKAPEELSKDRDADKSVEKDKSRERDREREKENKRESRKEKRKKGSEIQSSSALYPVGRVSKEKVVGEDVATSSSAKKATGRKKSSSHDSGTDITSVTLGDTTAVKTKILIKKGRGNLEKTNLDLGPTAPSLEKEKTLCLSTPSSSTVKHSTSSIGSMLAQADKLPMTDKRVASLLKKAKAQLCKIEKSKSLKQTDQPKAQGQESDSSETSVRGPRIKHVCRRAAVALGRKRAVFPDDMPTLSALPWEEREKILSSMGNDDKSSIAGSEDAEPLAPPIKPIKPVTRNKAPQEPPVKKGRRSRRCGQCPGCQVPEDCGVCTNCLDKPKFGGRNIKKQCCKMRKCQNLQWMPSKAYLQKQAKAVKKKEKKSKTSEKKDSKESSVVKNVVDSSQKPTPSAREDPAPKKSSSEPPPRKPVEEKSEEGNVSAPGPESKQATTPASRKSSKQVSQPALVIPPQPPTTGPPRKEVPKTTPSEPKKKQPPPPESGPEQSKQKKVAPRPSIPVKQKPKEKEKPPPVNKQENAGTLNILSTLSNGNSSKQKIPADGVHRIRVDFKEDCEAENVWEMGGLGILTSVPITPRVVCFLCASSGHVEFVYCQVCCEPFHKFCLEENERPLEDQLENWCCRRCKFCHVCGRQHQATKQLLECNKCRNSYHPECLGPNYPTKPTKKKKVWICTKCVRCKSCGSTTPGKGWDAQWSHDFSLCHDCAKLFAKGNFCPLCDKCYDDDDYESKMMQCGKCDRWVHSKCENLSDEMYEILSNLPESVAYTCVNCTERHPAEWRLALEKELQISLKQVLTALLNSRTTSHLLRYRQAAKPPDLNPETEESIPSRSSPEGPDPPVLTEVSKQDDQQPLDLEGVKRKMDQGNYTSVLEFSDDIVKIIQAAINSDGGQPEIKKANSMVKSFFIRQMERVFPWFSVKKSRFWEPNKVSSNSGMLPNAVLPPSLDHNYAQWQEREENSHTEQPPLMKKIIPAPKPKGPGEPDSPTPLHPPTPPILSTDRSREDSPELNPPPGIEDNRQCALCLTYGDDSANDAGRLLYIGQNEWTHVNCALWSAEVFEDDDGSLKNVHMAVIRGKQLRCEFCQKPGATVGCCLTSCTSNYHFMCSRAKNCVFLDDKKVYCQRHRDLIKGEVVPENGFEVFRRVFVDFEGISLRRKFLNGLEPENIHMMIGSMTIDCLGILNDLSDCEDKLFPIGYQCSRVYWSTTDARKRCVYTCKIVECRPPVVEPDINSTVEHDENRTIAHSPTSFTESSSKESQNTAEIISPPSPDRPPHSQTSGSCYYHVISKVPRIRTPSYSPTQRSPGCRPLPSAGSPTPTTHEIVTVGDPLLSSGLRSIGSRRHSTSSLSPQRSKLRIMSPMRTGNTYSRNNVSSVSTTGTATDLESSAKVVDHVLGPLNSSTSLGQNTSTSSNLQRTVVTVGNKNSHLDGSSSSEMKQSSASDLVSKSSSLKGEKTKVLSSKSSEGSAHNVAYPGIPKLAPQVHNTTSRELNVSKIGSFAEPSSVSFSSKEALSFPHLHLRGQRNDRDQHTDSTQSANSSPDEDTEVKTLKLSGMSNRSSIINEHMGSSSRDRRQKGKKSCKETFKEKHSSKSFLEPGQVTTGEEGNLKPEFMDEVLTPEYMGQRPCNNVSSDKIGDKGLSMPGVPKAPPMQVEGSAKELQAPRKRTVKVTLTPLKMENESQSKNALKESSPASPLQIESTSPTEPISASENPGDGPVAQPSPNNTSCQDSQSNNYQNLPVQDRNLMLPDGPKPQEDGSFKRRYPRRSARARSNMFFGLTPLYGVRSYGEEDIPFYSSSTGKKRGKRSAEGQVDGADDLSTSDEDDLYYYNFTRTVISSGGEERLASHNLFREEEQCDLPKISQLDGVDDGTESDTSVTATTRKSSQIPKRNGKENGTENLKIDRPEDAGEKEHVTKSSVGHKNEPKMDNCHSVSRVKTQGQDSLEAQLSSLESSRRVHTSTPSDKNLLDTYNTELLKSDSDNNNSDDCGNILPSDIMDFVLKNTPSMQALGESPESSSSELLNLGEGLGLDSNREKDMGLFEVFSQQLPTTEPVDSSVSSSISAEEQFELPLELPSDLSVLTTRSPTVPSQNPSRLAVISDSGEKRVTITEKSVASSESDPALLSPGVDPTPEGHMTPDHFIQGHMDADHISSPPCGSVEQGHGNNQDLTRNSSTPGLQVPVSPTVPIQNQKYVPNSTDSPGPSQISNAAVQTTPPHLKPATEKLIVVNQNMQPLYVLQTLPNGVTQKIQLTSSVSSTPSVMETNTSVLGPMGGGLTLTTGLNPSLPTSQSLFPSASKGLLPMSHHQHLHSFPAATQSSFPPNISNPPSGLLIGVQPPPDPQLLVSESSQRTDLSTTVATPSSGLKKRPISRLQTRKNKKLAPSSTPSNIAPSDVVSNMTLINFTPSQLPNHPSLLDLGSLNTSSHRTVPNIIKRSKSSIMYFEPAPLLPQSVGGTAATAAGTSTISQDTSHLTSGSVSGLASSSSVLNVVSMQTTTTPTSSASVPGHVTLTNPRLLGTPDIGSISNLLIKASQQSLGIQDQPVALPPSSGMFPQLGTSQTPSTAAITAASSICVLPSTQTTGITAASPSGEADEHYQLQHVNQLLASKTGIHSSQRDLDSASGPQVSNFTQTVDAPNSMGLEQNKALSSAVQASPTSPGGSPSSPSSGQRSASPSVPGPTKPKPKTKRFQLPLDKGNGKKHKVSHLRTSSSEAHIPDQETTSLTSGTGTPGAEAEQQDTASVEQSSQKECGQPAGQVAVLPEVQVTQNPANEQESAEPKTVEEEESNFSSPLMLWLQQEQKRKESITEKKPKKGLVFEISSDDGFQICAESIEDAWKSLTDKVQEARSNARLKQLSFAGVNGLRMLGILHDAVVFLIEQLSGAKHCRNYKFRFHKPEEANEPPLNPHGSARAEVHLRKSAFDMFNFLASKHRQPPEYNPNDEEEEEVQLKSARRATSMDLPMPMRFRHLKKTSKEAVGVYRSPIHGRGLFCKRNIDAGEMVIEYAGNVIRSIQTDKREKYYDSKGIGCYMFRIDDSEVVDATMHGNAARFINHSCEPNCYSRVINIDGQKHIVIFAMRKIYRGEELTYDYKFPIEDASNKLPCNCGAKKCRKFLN
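Steps: dispense CXXC domain solution (7 uM) → pin compounds or unlabeled HOX-A9 DNA control → 5 min ambient → add FLSN-HOX-A9 solution (50 nM) → spin → 30 min ambient → fluorescence polarization. Tris pH 7.5/NaCl/DTT/BSA buffer.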
Menin-MLL TR inh: displaces Texas Red mutant MLL peptide from human menin. Potency, µM (top dose mostly 61.6 µM), inactives show top-dose FP activity change, negative = inhibition, hits mostly inhibitors. O00255. AID 1768. Menin + Texas Red MLL mutant peptide, fluorescence polarization. 0.23% of 270,000 active; active = well fitted inhibition curve with a large enough effect in the polarisation, with a control signal flat, not every such curve was filed as active; inconclusive = small, poorly fitted or top-dose-only effect, or effect the other way, or a change in a side signal; inactive = no such curve, though single readings can be large or run the other way; the % refers to the polarisation; note: potency is the fitted concentration of half-maximal effect; % of control where 0% means no effect
Menin MLL FP FL: inhibitors of human menin-MLL interaction, wild-type MLL peptide | Fluorescence polarization, fluorescein-MLL peptide displacement from menin | AID 1766 | 290,000 tested, under 10 active | FP activity change, % at 61.4 µM; active = well fitted curve in the direction sought with a large enough effect in the polarisation, not every such curve was filed as active; inconclusive = small, poorly fitted or top-dose-only effect, or effect the other way, or a change in a side signal; inactive = no such curve, though single readings can be large or run the other way; the % refers to the polarisation; note: % of control where 0% means no effect
Starred values were filed as active, the others as inactive; ? = inconclusive; nt = no result given; [ ] = dose if it differs, or a comment. Hits are enriched below; roughly 1.1% of the tested compounds scored in any of these assays.

SMILES	KCNH2 WT inh	KCNH2 3.1 block	MLL CXXC-DNA inh	Menin-MLL TR inh	Menin MLL FP FL
CCc1ccc(NC(=O)CSc2nc3ccccc3c(=O)n2CCCN2CCC(C)CC2)cc1	-135*	-97*	17%	-17%	0
CCn1cc([N+](=O)[O-])c(C(=O)N2N=C(c3ccc4ccccc4c3)CC2c2cc(Br)ccc2O)n1 (stereo not drawn)	0	-4	18%	11µM*	-3
COc1ccc(NC2CCCN(C(=O)COc3ccc(C)cc3)C2)cc1 (stereo not drawn)	3	-2	8%	-17%	-1
CC(=O)c1cccc(CN2CCC(C(=O)Nc3ccc(Oc4cccnc4)cc3)CC2)c1	26	nt	-5%	nt	nt
CC1(C)NC(=O)N(CC(O)CNC23CC4CC(CC(C4)C2)C3)C1=O (stereo not drawn)	-100*	8	1%	1%	-4
C/C(=N/NC(=O)c1ccc2c(c1)OCO2)c1ccc(Br)s1	-9	4	9%	8%	2
CC(=O)OC1CC[C@@]2(C)C3CC[C@@]4(C)C(CC5O[C@@]6(CCC(C)CO6)C(C)C54)C3CC[C@@H]2C1 (stereo partly drawn)	nt	nt	nt	2%	0
C[C@H]1Cc2c(COc3ccccc3)nc3c(c2CO1)CN(C(=O)c1cccnc1)CC3	nt	nt	nt	-13%[11.7 µM]	-4[11.7 µM]
CCN1CCN(C(c2nnnn2Cc2ccc3c(c2)OCO3)C(C)C)CC1 (stereo not drawn)	4	-2	4%	5%	5
COc1ccccc1CN1CCNC(=O)C1CC(=O)NCCC1=CCCCC1 (stereo not drawn)	7	4	3%	-16%	0
COC(=O)C1(C(=O)OC)C(C(=O)c2ccccc2)C1c1ccccc1 (stereo not drawn)	-42	7	nt	nt	nt
COc1ccc(CN(C)CC(=O)Nc2ccc(SC(F)F)cc2)cc1OC	-38	-98*	10%	0%	2
O=C(Nc1ccc(F)c(F)c1)c1cc(S(=O)(=O)N2CCN(c3ccccn3)CC2)ccc1F	-30	-78*	22%	8%	-1
Cc1cccc(NC(=O)c2cc(S(=O)(=O)N3CCCC3)cn2C)c1	0	-2	nt	-13%	5
O=C(CSc1nc2ccccc2[nH]1)N1CCN(c2ccc(F)cc2)CC1	16	4	1%	1%	2
CCOC(=O)N1CCC(NC(=O)CCN2C(=O)COc3ccccc32)CC1	-253*	-1	1%	-4%	3
CCc1cc2c(nc1CC)CCN(CC/C(C)=N/OC[C@@H](O)COCc1ccco1)C2	nt	nt	nt	0%[11.7 µM]	-1[11.7 µM]
O=c1[nH]c2ccccc2c(O)c1-c1cc2ccccc2oc1=O	nt	nt	12%	-11%	0
COc1cc(NC(=O)c2ccc3c(SCC(=O)O)c4c(nc3c2)CCCC4)cc(OC)c1OC	nt	-77*	3%	23%	12
CC(C)OC(=O)N(C)C[C@@H]1OCc2cn(nn2)CCCC(=O)N([C@H](C)CO)C[C@H]1C	-18	26	nt	nt	nt
Cc1ccc(OCCn2cc(/C=N/NC(=O)c3ccncc3)c3ccccc32)cc1	-187*	-5	0%	?	3
CCOC(=O)C1(CCc2ccccc2)CCN(Cc2cnc(N(C)C)s2)CC1	-86*	-112*	-3%	-15%	0
CCC(C)c1ccccc1NC(=O)CN(C)CCOc1ccc(Cl)cc1 (stereo not drawn)	1	-9	9%	?	0
O=C(Nc1ccc(NC(=O)c2ccc(S(=O)(=O)c3ccccc3)cc2)cc1)c1ccccc1	-9	-5	36%	10µM*	3
CCOC(=O)CC1c2nc3ccccc3cc2CN1C(=O)OCC (stereo not drawn)	-4	-2	nt	nt	nt
SMILES	KCNH2 WT inh	KCNH2 3.1 block	MLL CXXC-DNA inh	Menin-MLL TR inh	Menin MLL FP FL
CCN(Cc1ccccc1)c1ccc(N=Nc2nn(C)c(C)c2[N+](=O)[O-])cc1	1	-1	5%	3%	1
C=C(CO)C1Cc2c(ccc3c2OC2COc4cc(OC)c(OC)cc4C2C3=O)O1 (stereo not drawn)	nt	nt	nt	3%[24.8 µM]	?
C#Cc1ccc(CN2CCN(CCc3ccccc3)C(CCO)C2)cc1 (stereo not drawn)	12	-74*	-5%	-21%	-4
CN1C(=O)CC[C@@H]1c1cccnc1	nt	nt	nt	-12%[24.8 µM]	1[24.8 µM]
CCCC(C)Sc1nc2c([nH]1)c(=S)n(C)c(=O)n2C (stereo not drawn)	-157*	-15	nt	nt	nt
COc1ccc(/C=C/C2=CC3(C)CC2(C)C(c2ccc(OC)cc2)CC3=O)cc1 (stereo not drawn)	nt	nt	nt	1%[11.7 µM]	1[11.7 µM]
O=C(O)c1cccc(N/N=C/c2cccc3ccccc23)c1	1	-73*	-4%	?	-1
COc1ccc(C2NC(=S)NC(C)=C2C(=O)N2CCOCC2)cc1 (stereo not drawn)	-278*	3	1%	2%	-1
Nc1cccc(P(=O)(c2ccccc2)c2ccccc2)c1	1	-11	-2%	-23%	0
O=C(c1cc(-c2ccc(Cl)cc2)n(-c2ccc(Cl)cc2)n1)N1CCOCC1	-70*	-98*	2%	?	2
O=C(N/N=C/c1cc(Cl)ccc1O)C(=O)Nc1ccccc1OC(F)(F)C(F)F	-22	-36	?	?	nt
Cc1ccc(S(=O)(=O)Nc2cccc(C(=O)NC3CCN(Cc4ccccc4)CC3)c2)cc1F	-39	-80*	nt	nt	nt
Cc1ccc(C)c(N2CCN(C(=S)Nc3ccc4nc(N5CCOCC5)cc(C)c4c3)CC2)c1	-77*	-85*	10%	-1%	4
NS(=O)(=O)c1ccc(CCNC(=O)c2ccc(NC3=NC4CS(=O)(=O)CC4S3)cc2)cc1 (stereo not drawn)	-16	-5	0%	-1%	8
Cn1c(=O)c(-c2ccc(Cl)cc2)nc2cnc(OCc3ccccc3)nc21	nt	nt	nt	3%	1
CC1(C)Cc2c(c(-c3ccco3)[nH]c(=O)c2C#N)CS1	-1	2	-2%	25µM*	?
